# PubChem BioAssay (NCATS)
# Records with an inconclusive call do not appear. A call without a number means that no potency is given here. Activity calls are given as the source filed them. Calls follow the shape of the full dose curve.
# What was measured:
# [1] = Primary qHTS for Huh7 cytotoxicity: counterscreen for inhibitors of MERS-S pseudotyped particle cell entry (AID 1479147); details: cell viability read-out; series mostly up to 57.1 µM; also: potency is read from the fitted curve at half-maximal effect
# [2] = Primary qHTS for inhibitors of SARS-S pseudo-typed particle cell entry (AID 1479145); details: SARS-S pseudotyped particle cell entry, luciferase reporter; series mostly up to 57.1 µM; also: nearly all actives have a fitted effect of over 45% in size
Compound,Potency [1],Potency [2]
COc1ccc(OC)c(C(O)CNC(=O)CN)c1 (centres undefined),inactive,–
CCN(CC)CCNC(=O)c1c(C)[nH]c(/C=C2\C(=O)Nc3ccc(F)cc32)c1C,31.6 µM (active),–
NS(=O)(=O)c1cc2c(cc1C(F)(F)F)NCNS2(=O)=O,inactive,–
C[C@H]1O[C@H](O[C@H]2[C@H](O)[C@@H](O)[C@@H](O[C@H]3[C@H](O)[C@@H](O)[C@H](O)O[C@@H]3CO)O[C@@H]2CO)[C@H](O)[C@@H](O)[C@@H]1N[C@H]1C=C(CO)[C@@H](O)[C@H](O)[C@H]1O,inactive,–
CCCCNC(=O)NS(=O)(=O)c1ccc(C)cc1,inactive,inactive
Cc1ccccc1C(=O)Nc1ccc(C(=O)N2CCCC(O)c3cc(Cl)ccc32)c(C)c1 (centres undefined),inactive,–
CN(N=O)C(=O)N[C@@H]1[C@@H](O)[C@H](O)[C@@H](CO)O[C@@H]1O,inactive,inactive
Cc1ccsc1C(=CCCN1CCC[C@@H](C(=O)O)C1)c1sccc1C,inactive,–
CN1CCN(C(c2ccccc2)c2ccccc2)CC1,inactive,–
NC1[C@H]2CN(c3nc4c(cc3F)c(=O)c(C(=O)O)cn4-c3ccc(F)cc3F)C[C@@H]12 (some centres undefined),inactive,–
CN1CCN(C2=Nc3cc(Cl)ccc3Nc3ccccc32)CC1,inactive,–
O=C1c2cccc3c2[C@H](CCC3)CN1[C@@H]1CN2CCC1CC2,inactive,inactive
Cc1cn([C@H]2C=C[C@@H](CO)O2)c(=O)[nH]c1=O,inactive,inactive
COc1cc(NC(C)CCCN)c2ncccc2c1 (centres undefined),inactive,–
Cc1ccnc2c1NC(=O)c1cccnc1N2C1CC1,inactive,–
